Screens deposited in PubChem by National Center for Advancing Translational Sciences (NCATS).
PMP22 txn: Cell-based coincidence reporter assay to measure PMP22 gene transcription in S16 Pmp22-F2sN cells - Primary screen | S16 Pmp22-F2sN Schwann cells, FLuc/NLuc coincidence luminescence, 24 h | Potency, µM (series often up to 57.5 µM), inactives show at the top dose activity change, negative = inhibition, hits mostly inhibitors | actives 2% (n = 43,000) | AID 1508649, 2021; active = clear falling dose curves in both reporters; inconclusive = both reporters move, but less clearly or upward; inactive = either reporter flat; the % is the NLuc reporter signal; also: potency is read from the fitted curve at half-maximal effect; % is scaled to controls: 0 for no effect and ±100 for the full control effect
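S16 Schwann cells carrying FLuc/NLuc coincidence reporter in the Pmp22 3' UTR treated with compound 24 h at 37C; FLuc then NLuc luminescence read sequentially by dual-luciferase reagents.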
SKOV3 invasion: Primary qHTS assay for Inhibitors of ovarian cancer metastasis using an organotypic tumor microenvironment (TME) model; SKOV3ip1-GFP adhesion/invasion on 3D omental model, fluorescence; Potency, µM (top dose mostly 45.8 µM), for inactives: at the top dose activity change, negative = inhibition, usual class: inhibitors; actives 0.1% (n = 46,000); AID 1963576, 2024;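 also: potency is read from the fitted curve at half-maximal effect; plate controls were DMSO wells for no effect and tomatine positive control wells for full effect; nearly all actives have a fitted effect of over 65% in size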
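A 3D layer of primary human omental fibroblasts, mesothelial cells, fibronectin and collagen I, grown 48 hr, received SKOV3ip1-GFP cells in serum-free medium plus compounds at 0.36-46 umol/L. After 2 hr RT and 16 hr 37 C, fixed adherent GFP cells were counted; normalized to DMSO and tomatine.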
HTT promoter inh: Primary qHTS for Identification of Small Molecule Inhibitors of Huntingtin Promoter Activity; actives 0.93% (n = 48,000); AID 1508623, 2021; Potency, µM (highest dose often 57.5 µM), for the others: at the top dose activity change, negative = inhibition, usual class: inhibitors; HEK293 HTT promoter firefly luciferase reporter, 24 h; also: potency is read from the fitted curve at half-maximal effect; nearly all actives have a fitted effect of over 50% in size
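HEK293 cells carrying firefly luciferase reporters were seeded at 2,500 per well in Opti-MEM and cultured for 24 h. They were then treated with compounds at up to 57.5 uM final for 24 h at 37 degrees C before Dual-Glo luminescence readout.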
pS6 MEF inh: Acumen qHTS Assay for Inhibitors of the mTORC1 Signaling Pathway in MEF (Tsc2-/-, p53-/-) Cells: Sytravon; Tsc2-/- p53-/- MEF, phospho-rpS6 immunofluorescence/PI, 24 h; Potency, µM (doses to about 38.3 µM), without a hit: at the top dose activity change, negative = inhibition, actives largely listed as inhibitors; actives 0.78% (n = 44,000);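 also: potency is read from the fitted curve at half-maximal effect; plate controls were DMSO for no effect and rapamycin for full effect; nearly all actives have a fitted effect of over 50% in size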
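Compounds act on Tsc2-/-, p53-/- fibroblasts carrying an empty vector for 24 h before fixation and dual staining for phospho-S6 and DNA (propidium iodide). Values are percentages of cells above a rapamycin-defined pS6/PI threshold.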
S16 F2sN tox: Cell viability qHTS assay in S16 Pmp22-F2sN cells. S16 Pmp22-F2sN Schwann cells (luciferase reporters placed in the Pmp22 gene) viability, CellTiter-Glo, 24 h. Potency, µM (highest dose often 57.5 µM), for inactives: at the highest dose activity change, negative = cytotoxicity, usual class: cytotoxic. actives 0.48% (n = 43,000). AID 1508642, 2021; also: potency is read from the fitted curve at half-maximal effect; % is scaled to controls: 0 for no effect and ±100 for the full control effect; nearly all actives have a fitted effect of over 65% in size
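Seed 500-1,000 S16 Pmp22-F2sN cells per well in phenol-red-free DMEM with 10% heat-inactivated FBS; pin-add 23 nL compound; incubate 24 h at 37C; add CellTiter-Glo, wait 15 min protected from light; read luminescence.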
HTT-AS promoter: Primary qHTS for Identification of Small Molecule Activators of Huntingtin-Antisense Promoter Activity; HEK293 HTT-AS promoter firefly luciferase reporter, 24 h; response scale: percent change from vehicle, -100% = no light; Potency, µM (series often up to 57.5 µM), inactives show at the highest dose activity change, positive = activation, most hits filed as activators; actives 0.24% (n = 48,000); also: potency is read from the fitted curve at half-maximal effect; nearly all actives have a fitted effect of over 55% in size
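HEK293 luciferase promoter-reporter cells (2,500/well) plated 24 h, then compounds added at up to 57.5 uM final for 24 h at 37 °C. Firefly luminescence by Dual-Glo, normalized to vehicle (0%) and zero RLU (-100%).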
NLuc sat counter: Biochemical NLuc saturation counterscreen for small molecule modulators of PMP22 gene expression - Nano-Glo assay | Potency, µM (titrated, usually from 57.5 µM), for the others: top-dose activity change, negative = inhibition, hits mostly inhibitors | shares compounds with PMP22 txn | Secreted NLuc enzyme (filtered S16 cell medium), Nano-Glo luminescence | actives 4% (n = 690); also: potency is read from the fitted curve at half-maximal effect; % is scaled to controls: 0 for no effect and ±100 for the full control effect
NLuc Km counter: Biochemical coelenterazine-based NLuc counterscreen for small molecule modulators of PMP22 gene expression - Km assay | shares compounds with PMP22 txn | secreted NLuc enzyme, coelenterazine luminescence, Km conditions | Potency, µM (doses to about 57.5 µM), without a hit: at the top dose activity change, negative = inhibition, actives largely listed as inhibitors | actives 5% (n = 690) | AID 1508639, 2021; also: potency is read from the fitted curve at half-maximal effect; % is scaled to controls: 0 for no effect and ±100 for the full control effect
FLuc ctr PMP22: Biochemical FLuc counterscreen for small molecule modulators of PMP22 gene expression; shares compounds with PMP22 txn; purified P. pyralis FLuc, luminescence, 10 min; Potency, µM (titrated, usually from 57.5 µM), without a hit: at the top dose activity, negative = inhibition, hits mostly inhibitors; 690 tested, under 10 active; also: % of control where 0% means no effect
Target sequence (P08659 whole entry, looked up): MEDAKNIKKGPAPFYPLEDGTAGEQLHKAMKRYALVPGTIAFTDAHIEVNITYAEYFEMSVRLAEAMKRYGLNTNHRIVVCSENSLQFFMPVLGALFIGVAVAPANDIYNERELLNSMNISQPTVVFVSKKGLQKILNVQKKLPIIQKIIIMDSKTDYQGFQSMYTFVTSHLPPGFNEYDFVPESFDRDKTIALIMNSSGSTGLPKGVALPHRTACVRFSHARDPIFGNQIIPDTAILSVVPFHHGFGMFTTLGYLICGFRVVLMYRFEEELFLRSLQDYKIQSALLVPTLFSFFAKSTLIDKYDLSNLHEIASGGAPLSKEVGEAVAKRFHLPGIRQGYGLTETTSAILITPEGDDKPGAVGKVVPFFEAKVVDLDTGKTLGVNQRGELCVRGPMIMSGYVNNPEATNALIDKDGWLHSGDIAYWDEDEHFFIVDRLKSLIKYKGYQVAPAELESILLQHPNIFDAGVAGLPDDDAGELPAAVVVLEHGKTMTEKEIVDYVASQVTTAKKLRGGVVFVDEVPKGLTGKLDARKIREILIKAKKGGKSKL
S16 F2sN tox cnf: Cell viability qHTS assay in S16 Pmp22-F2sN cells - Confirmatory screen; shares compounds with PMP22 txn; S16 Schwann cells viability, CellTiter-Glo ATP luminescence, 24 h; Potency, µM (top dose mostly 57.5 µM), for inactives: at the top dose activity change, negative = viability loss, most hits filed as cytotoxic; actives 7% (n = 690); also: potency is read from the fitted curve at half-maximal effect; % is scaled to controls: 0 for no effect and ±100 for the full control effect
PMP22 txn conf: Cell-based coincidence reporter assay to measure PMP22 gene transcription in S16 Pmp22-F2sN cells - Confirmatory screen. shares compounds with PMP22 txn. S16 Schwann cells Pmp22-F2sN, dual luciferase, 24 h. Potency, µM (titrated, usually from 57.5 µM), without a hit: top-dose activity change, negative = inhibition, hits mostly inhibitors. actives 22% (n = 690). AID 1508646, 2021; active = clear falling dose curves in both reporters; inconclusive = both reporters move, but less clearly or upward; inactive = either reporter flat; the % is the FLuc reporter signal; also: potency is read from the fitted curve at half-maximal effect
An asterisk follows results filed as active. Compounds with a hit are over-represented: about 3.6% of the library has one in this group of screens. Unless noted, calls follow the shape of the dose curve; as a rule, active = well fitted curve in the direction sought with a large enough effect; inconclusive = small, poorly fitted or top-dose-only effect, or another doubt; inactive = no such curve, though single readings can be large; an effect the other way counts as inactive or inconclusive.

Screening COc1ccc2nc(NC(=O)c3nc(SC(C)C)ncc3Cl)sc2c1 returned PMP22 txn 1.4%, SKOV3 invasion -14.7%, HTT promoter inh -2.5%, pS6 MEF inh -3.8%, S16 F2sN tox 3.6% and HTT-AS promoter -8.5%.
`C#C[C@]1(O)CC[C@@H]2[C@@H]3CCC4=CC(=O)CC[C@@H]4[C@H]3CC[C@@]21CC` gave SKOV3 invasion -2.9%, HTT promoter inh -9.5% and HTT-AS promoter -27.7%.
For COc1cccc(Cn2c(CNC(=O)c3cc([N+](=O)[O-])ccc3Cl)nc3cccnc32)c1 the results were PMP22 txn 13.3µM*, SKOV3 invasion -61.6%, HTT promoter inh -21.9%, pS6 MEF inh -0.9%, S16 F2sN tox 1.9%, HTT-AS promoter -33.1%, NLuc sat counter -4.3%, NLuc Km counter -4.2%, FLuc ctr PMP22 -1.6%, S16 F2sN tox cnf 7.0% and PMP22 txn conf 4.2%.
`CCOc1ccc(-c2nnc(SCC(=O)NCc3ccc(C)cc3)nc2-c2ccc(OCC)c(OC)c2)cc1OC` gave PMP22 txn -12.9%, SKOV3 invasion 0.4%, HTT promoter inh -17.9%, pS6 MEF inh 0.2%, S16 F2sN tox -21.5% and HTT-AS promoter -19.3%.
C[C@]1(CO)CN(c2cc(C(=O)Nc3ccc4c(c3)-c3c(c(C(N)=O)nn3-c3ccc(F)cc3)CC4)c(Cl)cn2)C[C@@]1(C)CO was read as SKOV3 invasion -0.4%, HTT promoter inh inconclusive and HTT-AS promoter -41.8%.
O=C(C=Cc1c(C(=O)O)[nH]c2cc(Cl)cc(Cl)c12)Nc1ccccc1 was read as SKOV3 invasion -17.2%, HTT promoter inh 3.4% and HTT-AS promoter -15.3%.
